# From PubChem BioAssay (EPA / NIEHS)
# Activity calls are given as the source filed them. The calls were made as follows: active = hit-call score of the fitted dose curve at least 0.9, where 1 is the maximum; inactive = score below 0.9.
# System: SRY-box transcription factor 2 (SOX2) Protein Expression, Deisenroth Lab, SOX2 (gene 6657)
# Experiment: CCTE_Deisenroth_DEVTOX-GLR_Pluri_SOX2: CCTE's DevTox GLR-Pluri Assay Evaluation of SRY-box transcription factor 2 (SOX2) Protein Expression, Deisenroth Lab (AID 2284428)
# Method: CCTE_Deisenroth_DEVTOX-GLR_Pluri assay is a cell-based, multiplex-readout assay that uses RUES2-GLR, a human pluripotent cell line, with measurements taken at 48 hours after chemical dosing in a 384-well microplateCCTE_Deisenroth_DEVTOX-GLR_Pluri_SOX2 is 1 of 4 assay components calculated from the CCTE_Deisenroth_DEVTOX-GLR_Pluri assay and it measures an the percentage of cells in an pluripotent state. Using a type of inducible fluorescent protein reporter, gain-of-signal activity can be used to understand changes in gene expression with fluorescent microscopy. The percentage of SOX2+ cells are determined by calculating the number of SOX2+ cells divided by the cell count. To generalize the intended target to other relatable targets, this assay component is annotated to the transcription factor intended target family, where the subfamily is SRY-related HMG-box.Data from the assay component CCTE_Deisenroth_DEVTOX-GLR_Pluri_SOX2 was analyzed as 1 assay endpoint. The endpoint is the percent change in the SOX2+ cell population relative to the 0.2% DMSO control in the CCTE_Deisenroth_DEVTOX-GLR_Pluri assay. Furthermore, this assay endpoint can be referred to as a primary readout, because this assay has produced multiple assay endpoints where this one serves as a measure of […].
# All assay protocols are aligned to the DevTox GLR-Endo assay workflow. Cells are seeded into 384-well microplates for 24 hours prior to initiating differentiation in defined media for a total duration of 48 hours. A total of two chemical exposures are administered in 24-hour intervals during the 48-hour differentiation period. At the assay termination point, cells are fixed and stained with a fluorescent dye demarcating the nucleus. High-content imaging is used to acquire brightfield and fluorescent channel images across 5 fields per well. Cell identification and mean biomarker fluorescence intensities are calculated with image analysis software to determine the total cell counts for viability assessment and the biomarker expression frequency for each lineage-dependent assay. A typical experimental design tests a 10-point concentration series (1 nM - 200 uM) for 28 compounds in single technical replicate. Assay plate controls include non-differentiated pluripotent cells (baseline control), lineage-specific differentiated cells (differentiation control), and DMSO solvent exposed differentiated cells (solvent control). Experiments typically comprise a minimum of four experimental replicates (n=4).
SMILES,AC50,outcome
Cc1nc(Nc2ncc(C(=O)Nc3c(C)cccc3Cl)s2)cc(N2CCN(CCO)CC2)n1,0.621 µM (active),–
Cc1nc2sccn2c(=O)c1CCN1CCC(=C(c2ccc(F)cc2)c2ccc(F)cc2)CC1,16.9 µM (active),–
O=C(c1ccc(F)cc1)C1CCN(CCn2c(=O)[nH]c3ccccc3c2=O)CC1,19.8 µM (active),–
CC1=C(/C=C/C(C)=C/C=C/C(C)=C\C(=O)O)C(C)(C)CCC1,1.78 µM (active),–
O=c1[nH]c(=O)n([C@H]2C[C@H](O)[C@@H](CO)O2)cc1Br,3.42 µM (active),–
CCN(CC)CCNC(=O)c1c(C)[nH]c(/C=C2\C(=O)Nc3ccc(F)cc32)c1C,0.432 µM (active),–
O=C1Cc2cc(CCN3CCN(c4nsc5ccccc45)CC3)c(Cl)cc2N1,4.27 µM (active),–
COc1cc2c(Nc3ccc(Br)cc3F)ncnc2cc1OCC1CCN(C)CC1,–,inactive
CN1CCN2c3ccccc3Cc3ccccc3C2C1 (centres undefined),24.3 µM (active),–
Nc1cccc2c1CN(C1CCC(=O)NC1=O)C2=O (centres undefined),0.0287 µM (active),–
CCCCCN=C(N)N/N=C/c1c[nH]c2ccc(OC)cc12,7.76 µM (active),–
COc1cc2ncnc(Nc3ccc(F)c(Cl)c3)c2cc1OCCCN1CCOCC1,–,inactive
Cc1ccc(NC(=O)c2ccc(CN3CCN(C)CC3)cc2)cc1Nc1nccc(-c2cccnc2)n1,15.7 µM (active),–
CNC(=O)c1cc(Oc2ccc(NC(=O)Nc3ccc(Cl)c(C(F)(F)F)c3)cc2)ccn1,29.3 µM (active),–
